# Screens from PubChem BioAssay.
# FLuc modulator – counter-screen for miR-21 project: firefly luciferase inhibitors or activators; P08659; purified FLuc, Km substrates, luminescence inhibition; Potency, µM (titrated, usually from 57.5 µM), actives largely listed as inhibitors; 6.9% of 360,000 active; AID 588342; further: nearly all actives have a fitted effect of over 55% in size
# Target sequence (P08659 whole entry, looked up): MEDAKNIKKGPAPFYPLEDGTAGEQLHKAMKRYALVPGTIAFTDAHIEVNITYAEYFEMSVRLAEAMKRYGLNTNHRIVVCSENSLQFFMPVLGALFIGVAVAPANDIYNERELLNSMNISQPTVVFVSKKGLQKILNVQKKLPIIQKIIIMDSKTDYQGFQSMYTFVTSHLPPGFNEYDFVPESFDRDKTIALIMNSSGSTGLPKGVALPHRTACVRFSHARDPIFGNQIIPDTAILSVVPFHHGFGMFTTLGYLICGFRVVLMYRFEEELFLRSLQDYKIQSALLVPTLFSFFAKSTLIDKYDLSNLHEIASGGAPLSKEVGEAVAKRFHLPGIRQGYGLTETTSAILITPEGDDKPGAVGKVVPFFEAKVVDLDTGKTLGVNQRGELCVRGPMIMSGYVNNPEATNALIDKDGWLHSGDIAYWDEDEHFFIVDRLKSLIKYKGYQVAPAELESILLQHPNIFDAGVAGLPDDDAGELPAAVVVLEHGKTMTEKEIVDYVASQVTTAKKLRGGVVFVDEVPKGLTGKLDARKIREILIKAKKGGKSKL
#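 Purified P. pyralis luciferase (10nM final) with 10uM D-luciferin and 10uM ATP (Km levels) in 50mM Tris acetate pH 7.5, 10mM Mg acetate, 0.01% Tween-20, 0.05% BSA; qHTS 6-point titration, ~60 µM downward; luminescence read.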
# SMN2 splice up – SMN2 splice variant enhancement; Potency, µM (doses to about 46.1 µM), usual class: activators; 2.8% of 210,000 active; HEK293 SMN2-luciferase splicing reporter, luminescence, 30-36 h; AID 1458; further: nearly all actives have a fitted effect of over 55% in size
#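 HEK293 cells carry an SMN2 […]–luciferase reporter in which exon 7 inclusion puts luciferase in frame. Cells were plated 10-12 h before compound addition, then incubated 30-36 h at 37C. ONE-Glo luminescence was read; sodium butyrate at 4.5 mM final served as control.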
# NPC1 prom act – activates the NPC1 promoter; Huh7 NPC1 promoter luciferase reporter, 24 h; Potency, µM (top dose mostly 9.22 µM), usual class: activators; 2.4% of 320,000 active; AID 485313; further: nearly all actives have a fitted effect of over 60% in size
#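 Quantitative HTS used a cell-based reporter: Huh7 cells stably bearing the NPC1 promoter upstream of luciferase were treated with compounds for 24 h, and promoter activation was read as luminescence.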
# ELG1 genotoxic – genotoxicity induction in ELG1-luciferase HEK293T cells. HEK293T ELG1-luciferase reporter, luminescence, 16 h. Potency, µM (series often up to 46 µM), actives largely listed as activators. 1.3% of 330,000 active; further: nearly all actives have a fitted effect of over 60% in size
#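 HEK293T cells expressing luciferase-tagged ELG1 were exposed to compound or DMSO vehicle for 16 hr at 37 °C and 5% CO2. Luciferase activity was then measured with ONE-Glo after 30 min at room temperature.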
# Rab9 promoter act – activators of Rab9 promoter; Huh7 Rab9 promoter-luciferase reporter, luminescence, 24 h; 2.8% of 320,000 active; AID 485297; Potency, µM (titrated, usually from 9.22 µM), most hits filed as activators; further: nearly all actives have a fitted effect of over 60% in size
#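 Luminescence read-out: Huh7 cells stably expressing Rab9-luciferase, treated 24 h with compound at 37 °C, then lysed with luciferase reagent for 10 min at ambient before reading.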
# Hits are given with their value; . = inactive; ? = inconclusive; / = no result given; [ ] = remark or other dose. The list is not random: actives were taken first. Their share in the collection is about 7.4%. The call rests on the fitted dose curve; in most records, active means well fitted curve in the direction sought with a large enough effect; inconclusive means small, poorly fitted or top-dose-only effect, or another doubt; inactive means no such curve, though single readings can be large; an effect the other way counts as inactive or inconclusive.
SMILES,FLuc modulator,SMN2 splice up,NPC1 prom act,ELG1 genotoxic,Rab9 promoter act
Cc1ccc(CNC(=O)C2CCN(c3nnc(N4CCCC4=O)s3)CC2)cc1,.,/,.,.,.
CCOc1ccc2nc(NC(=O)CSc3nc(-c4ccccc4)c(C#N)c(=O)[nH]3)sc2c1,16.9µM,/,.,.,.
COc1ccc(NS(=O)(=O)c2cccc(-c3nnc4n3CCCCC4)c2)cc1,.,.,.,.,.
Cc1cccc(NC(=O)Nc2ccc(Br)cc2)n1,.,.,.,.,?
Cc1ccnc(NC(=O)c2ccc3c(c2)S(=O)(=O)c2ccccc2C3=O)c1,15.1µM,/,?,.,.
CC(C#Cc1ccc2c(c1)COc1c3ccccc3nn1-2)OC(C)(C)C (centres undefined),11µM,/,?,.,?
Cc1ccc(N=Nc2c(C)[nH]n(-c3ccccc3)c2=O)c(C)c1,.,/,.,.,.
COc1cc2oc(-c3ccc(O)cc3)cc(=O)c2c(OC)c1O,24µM,/,.,16µM,.
Cc1cc(SCC(=O)NCc2ccccc2Cl)nc(=O)[nH]1,.,/,/,/,/
O=C(Nc1cccc(Cl)c1)c1cc(-c2ccccc2)on1,1.5µM,/,/,/,/
COC(=O)Cn1c(CN2CCN(C(=O)c3ccco3)CC2)nc2c1c(=O)n(C)c(=O)n2C,.,/,.,.,.
Cc1nnc(SCC(=O)c2cc(C)n(-c3ccc4c(c3)OCO4)c2C)s1,24µM,/,.,?,?
O=C(Nc1nnc(CCS(=O)(=O)c2ccc(Br)cc2)s1)c1ccc([N+](=O)[O-])cc1,.,.,.,.,.
C/C(=N\NC(=O)c1ccccc1O)c1c(O)cc(C)oc1=O,15µM,?,.,.,?
O=C(O)c1ccc(Cl)c(S(=O)(=O)Nc2cccc(C(=O)Nc3cccc(C(F)(F)F)c3)c2)c1,15.1µM,.,.,.,.
Cn1cccc1C(=O)OCC(=O)NC(=O)NC1CCCCC1,.,.,.,.,.
c1ccc2c3n(nc2c1)CCCO3,.,/,.,.,.
CCn1c(SCC(=O)Nc2ccccc2OC)nc2ccccc2c1=O,.,.,.,.,.
C[C@H](CO)N1C[C@H](C)[C@@H](CN(C)Cc2ccc(Cl)c(Cl)c2)Oc2c(NS(=O)(=O)c3cccs3)cccc2C1=O,/,/,/,.,/
CCOc1ccc2nc(NC(=O)c3ccccn3)sc2c1,0.38µM,/,0.1µM,?,?
CNC(=S)N/N=C/c1ccc(-c2ccc(Cl)c([N+](=O)[O-])c2)o1,.,/,.,.,.
COC(=O)c1cccc(NC(=O)CSc2nnc(C)n2Cc2ccccc2)c1,.,.,.,.,.
Cn1cc(Br)c(C(=O)Nc2ncc(Br)s2)n1,.,4.5µM,3.5µM,?,2.5µM
Cc1cc(NC(=O)NC(=O)c2ccccc2)no1,?,/,3.98µM,14.6µM,2.51µM
Nc1nc(N)nc(-c2cc([N+](=O)[O-])ccc2O)n1,.,/,.,.,.
SMILES,FLuc modulator,SMN2 splice up,NPC1 prom act,ELG1 genotoxic,Rab9 promoter act
Cc1ccc(-n2ncc(C(=O)NCc3cccs3)c2C2CCN(C(=O)OC(C)(C)C)CC2)cc1C,.,/,/,/,/
Cc1ccc(N2C(S)=C(C#N)C(=O)NC23CCCCC3)cc1,16.9µM,.,.,.,.
O=C(N/N=C/c1ccc([N+](=O)[O-])o1)c1cc(-c2ccc(-c3ccccc3)cc2)nc2ccccc12,0.15µM,2.5µM,?,?,?
CCOC(=O)Cn1cc(Cl)cc(C(=O)Nc2ccccc2)c1=O,16.9µM,/,.,.,.[1.84 µM]
CCc1nnc(NC(=O)c2ccc(Br)c(S(=O)(=O)N3CCOCC3)c2)s1,.,/,.,.,.
c1ccc(-c2nc(NCC3CCCO3)c3oc4ccccc4c3n2)cc1 (centres undefined),15µM,.,.,.,.
C=CCn1c(SCCNC(C)=O)nc2cc(-c3ccccc3)sc2c1=O,?,/,.,.,.
CCOc1ccc(NC(=O)C(=O)NCC(c2cccnc2)N2CCc3ccccc32)cc1 (centres undefined),.,/,/,/,/
Cc1ccc2nc(NCc3ccccc3)[nH]c2c1,9.5µM,8.9µM,.,11µM,?
CCOc1cc(/C=C/c2ccc3cccc([N+](=O)[O-])c3n2)ccc1O,?,.,.,.,.
COc1cccc(C(=O)N2c3cc(C)ccc3C(C)(c3ccccc3)CC2(C)C)c1 (centres undefined),.,.,/,/,/
O=C(OCc1nnc(-c2ccccc2)o1)C1CC(=O)N(Cc2ccco2)C1 (centres undefined),.,.,.,.,.
Cc1nn(-c2ccccc2)c(Cl)c1/C=N/Nc1nc2ccccc2[nH]1,0.48µM,/,0.56µM,2.6µM,0.45µM
C/C(=N/NC(=O)c1ccc2c(c1)OCO2)c1cccc([N+](=O)[O-])c1,6µM,/,2µM,8.2µM,2.2µM
C(=N\Nc1nc2ccccc2[nH]1)/c1cccc2cccnc12,0.43µM,/,.,?,.
CCN1C(=O)/C(=C\c2cccc(OC(=O)c3ccco3)c2)SC1=S,.,/,.,.,.
O=C(Nc1ccccn1)c1ccc(C(=O)c2ccccc2)cc1,4.3µM,/,3.5µM,4.6µM,2.5µM
Nc1ccccc1C(=O)N1CCc2ccccc21,19µM,/,?,.,?
COc1ccc(-c2nc(Cn3c(SCc4cccc(Cl)c4)nc4ccncc43)c(C)o2)cc1,.,.,/,/,/
COc1ccc(-c2cc(CCCC(=O)NCCc3ccccc3)no2)cc1,7.6µM,/,?,.,?
CC(=O)Nc1ccc(NC(=O)/C=C/c2ccccc2)cc1,?,.,.,.,.
Cc1cc(/C=C2/NC(=O)NC2=O)c(C)n1-c1ccc(C#N)cc1,.,.,.,.,.
O=C(OCc1ccc(F)cc1)c1ccc2ccccc2n1,19µM,.,.,.,.
OCCC1CN(Cc2ccccc2-c2ccco2)CCN1Cc1ccccc1 (centres undefined),.,/,.,.,.
COc1ccc(CCNC(=O)Cc2cc(OC)c(OC)cc2[N+](=O)[O-])cc1OC,.,.,.,.,.
SMILES,FLuc modulator,SMN2 splice up,NPC1 prom act,ELG1 genotoxic,Rab9 promoter act
CCn1ncc(/C=N\NC(=O)c2csc3ccccc23)c1C,11µM,.,.,?,.
Cc1ccc(C(=O)CSc2nnc(C3CC3)n2C2CC2)s1,19µM,/,?,?,?
COC(=O)c1ccc2c(=O)n(CCN3CCOCC3)c(SCC(=O)NCc3ccccc3)nc2c1,.,.,.,.,.
Cc1ccc(CNC(=O)NC23CC4CC(CC(C4)C2)C3)cc1,.,.,.,.,.
COc1ccc(C(=O)c2cn(Cc3cccc(C)c3)c3cc4c(cc3c2=O)OCO4)cc1,.,.,/,/,/
Cc1cnc(NC(=O)c2ccc3c(c2)C(=O)N(Cc2cccnc2)C3=O)s1,1.69µM,/,.,.,.
Cn1cc(Cl)c(C(=O)Nc2cccc(Cl)c2Cl)n1,.,.,.,.,.
CCSc1nnc(NC(=O)c2ccco2)s1,?,11.2µM,.,?,?
O=S(=O)(c1ccc(Cl)cc1)c1nc(-c2ccco2)oc1SCc1ccc(F)cc1,.,.,/,/,/
CC(C)N(Cc1ccccc1)C(=O)C1CCCN(c2ncnc3onc(-c4ccc(F)cc4)c23)C1 (centres undefined),.,/,/,/,/
COc1ccc(/C=C2/N=C3CCCCCN3C2=O)cc1,17µM,.,.,?,.
Cc1ccc(NC(=S)N(CCN(C)C)Cc2cccs2)cc1,.,.,.,.,.
